Our source for the outcome and AC50 values is PubChem BioAssay (EPA / NIEHS).

SMILES strings stand for the structures. Activity calls are given as the source filed them. Rule for the calls: active = hit-call score of the fitted dose curve at least 0.9, where 1 is the maximum; inactive = score below 0.9.

Usually AC50 stands for the concentration giving half of the maximal activity seen.

For test [1], the target named is Bile acid receptor (Homo sapiens) (UniProt Q96RI1). Nature of the test: ATG_IR1_CIS: Attagene CIS-FACTORIAL HepG2 Assay for human Nuclear Receptor Subfamily 1 Group H Member 4 (NR1H4), IR1 submotif (AID 2282946). The conditions noted are these: IR1 reporter transcription, actives raise or lower the signal. Put shortly:
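Transient MRTU transfection, HepG2; 24 h dosing; RNA → RT-PCR → 6-FAM primer extension → HpaI digest → capillary electrophoresis fluorescence. Gain/loss of signal fitted relative to DMSO.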

Test [2] can be described thus: ATG_GRE_CIS: Attagene CIS-FACTORIAL HepG2 Assay for human Glucocorticoid Response Elements (GRE) (AID 2282947). The conditions noted are these: HepG2 GRE cis-reporter, Attagene multiplex mRNA; actives raise or lower the signal. Put shortly:
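HepG2 cells transiently transfected with multiple cis-promoter reporter units measure endogenous TF activity; 24 h compound exposure. Reporter mRNA quantified by RT-PCR, FAM labelling, HpaI digestion and capillary electrophoresis; bidirectional fit vs DMSO baseline.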

The nature of test [3]: ATG_M_32_CIS: Attagene CIS-FACTORIAL HepG2 Assay for M32 Transcription Factor (Internal Marker) (AID 2282949).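 Note: background control marker of the multiplexed CIS panel rather than a real target.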 The note with it: HepG2 Attagene cis-factorial M32 reporter, mRNA; actives raise or lower the signal. In outline: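 Following 24 h chemical exposure of HepG2 cells transiently expressing cis-promoter reporter constructs, reporter transcript levels were determined by RT-PCR with fluorescent labelling and capillary electrophoresis, then fitted bidirectionally against DMSO.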

Test [4] in a line: ATG_M_06_CIS: Attagene CIS-FACTORIAL HepG2 Assay for M06 Transcription Factor (Internal Marker) (AID 2282950). The note with it: HepG2 Attagene CIS-FACTORIAL M06 internal marker reporter; actives raise or lower the signal. In outline:
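Terse: HepG2, transient MRTU transfection (FuGene 6), 24 h dosing; total RNA, oligo(dT) RT, PCR, FAM label, HpaI cut, capillary electrophoresis; bidirectional fit vs DMSO baseline; background-control endpoint.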

In test [5] the target is Hypoxia-inducible factor 1-alpha (Homo sapiens) (UniProt Q16665). Nature of the test: ATG_HIF1a_CIS: Attagene CIS-FACTORIAL HepG2 Assay for human Hypoxia Inducible Factor 1 (HIF1A) (AID 2282951). The note with it: HepG2 Attagene cis-factorial HIF1a reporter transcription; actives raise or lower the signal. Put shortly:
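Transient MRTU transfection of human HepG2 liver cells, 24 h compound treatment, then total RNA isolation, oligo(dT) reverse transcription, PCR amplification, fluorescent labelling and capillary electrophoresis of reporter fragments. Gain or loss relative to DMSO.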

In test [6] the target is Heat shock factor protein 1 (Homo sapiens) (UniProt Q00613). Nature of the test: ATG_HSE_CIS: Attagene CIS-FACTORIAL HepG2 Assay for human Heat Shock Transcription Factor 1 (HSE) (AID 2282953). The note with it: HepG2 HSE cis-reporter, Attagene RNA transcription; actives raise or lower the signal. Put shortly: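 Read-out: fluorescence of reporter-specific RT-PCR fragments separated by capillary electrophoresis. HepG2 carrying transfected cis-element reporter units; 24 h dosing; activity fitted in both directions relative to DMSO baseline.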

Test [7] in a line: ATG_MRE_CIS: Attagene CIS-FACTORIAL HepG2 Assay for human Metal Responsive Element (MRE) (AID 2282954). The note with it: HepG2 MRE cis-reporter transcription, Attagene multiplex; actives raise or lower the signal. Put shortly:
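HepG2 cells transiently transfected with multiple cis-element reporter units measure endogenous MTF1-driven transcription. After 24 h compound exposure, reporter mRNA is quantified by RT-PCR with 6-FAM labelling, HpaI digestion and capillary electrophoresis; bidirectional fits versus DMSO.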

The nature of test [8]: ATG_PBREM_CIS: Attagene CIS-FACTORIAL HepG2 Assay for human Phenobarbital-responsive Enhancer Module (PBREM) (AID 2282955). The note with it: HepG2 PBREM cis-reporter, Attagene multiplexed transcription; actives raise or lower the signal. Put shortly:
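Endogenous transcription factors in human liver HepG2 cells drive a PBREM cis-element reporter, whose transcript level after 24 h treatment is quantified by RT-PCR with capillary electrophoresis; activity fitted in both directions against DMSO.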

Test [9] concerns the target Paired box protein Pax-6 (Homo sapiens) (UniProt P26367). Nature of the test: ATG_Pax6_CIS: Attagene CIS-FACTORIAL HepG2 Assay for human Paired Box 6 (PAX6) (AID 2282956). The note with it: HepG2 CIS-FACTORIAL PAX6 reporter transcription, RNA readout; actives raise or lower the signal. Put shortly: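 HepG2 cells transiently transfected with cis-promoter-driven multiplexed reporter units sensing endogenous transcription factor activity; 24 h chemical exposure. Reporter mRNA quantified by RT-PCR, 6-FAM labelling, HpaI digestion and capillary electrophoresis; bidirectional fit versus DMSO baseline.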

The nature of test [10]: ATG_PXRE_CIS: Attagene CIS-FACTORIAL HepG2 Assay for human Pregnane X Receptor Element (PXRE) (AID 2282957). The note with it: HepG2 Attagene CIS-FACTORIAL PXRE reporter, mRNA; actives raise or lower the signal. In outline:
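Multiplexed cis-reporter assay in transiently transfected human HepG2 cells; 24 h chemical exposure. Reporter transcripts quantified by RT-PCR with fluorescent labeling and capillary electrophoresis.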

Test [11] is described as follows: ATG_PPRE_CIS: Attagene CIS-FACTORIAL HepG2 Assay for human Peroxisome Proliferator-activated Response Element (PPRE) (AID 2282958). The conditions noted are these: HepG2 PPRE cis-element reporter, Attagene transcription factor profiling; actives raise or lower the signal. In outline:
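HepG2, transient MRTU transfection (cis promoter elements, endogenous TFs). 24 h dosing. RNA → oligo(dT) RT → PCR → 6-FAM primer extension → HpaI digest → CE. Bidirectional fit vs DMSO.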

Test [12] is described as follows: ATG_RORE_CIS: Attagene CIS-FACTORIAL HepG2 Assay for human RAR-related Orphan Receptor Element (RORE) (AID 2282959). The conditions noted are these: HepG2 Attagene cis-factorial RORE reporter, mRNA; actives raise or lower the signal. In outline: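 Transient MRTU transfection of human HepG2 liver cells (FuGene 6); 24 h compound exposure; TriZol RNA, oligo(dT) RT, PCR, FAM labeling, HpaI cut, CE fragment analysis. DMSO = negative control/baseline.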

The nature of test [13]: ATG_Sox_CIS: Attagene CIS-FACTORIAL HepG2 Assay for human SRY-box transcription factor (SOX) (AID 2282960). The conditions noted are these: HepG2 Attagene cis-factorial SOX reporter, mRNA; actives raise or lower the signal. In outline: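 Endogenous factor activity in human liver HepG2 cells carrying transfected cis-regulated reporter units. RNA taken 24 h post-dose, reverse-transcribed, PCR-amplified and sized by capillary electrophoresis. Gain or loss of signal fitted relative to DMSO.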

The target of test [14] is Transcription factor Sp1 (Homo sapiens) (UniProt P08047). In words: ATG_Sp1_CIS: Attagene CIS-FACTORIAL HepG2 Assay for human Specificity Protein 1 (Sp1) (AID 2282961). The conditions noted are these: HepG2 Sp1 cis-reporter transcription, actives raise or lower the signal. In outline: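 Transient MRTU-transfected HepG2, 24 h compound exposure. Total RNA → oligo(dT) RT → PCR of reporter → 6-FAM primer extension → HpaI digest → CE. Endpoint fitted both directions vs DMSO.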

Test [15] can be described thus: ATG_SREBP_CIS: Attagene CIS-FACTORIAL HepG2 Assay for human Sterol Regulatory Element Binding (SREBP) (AID 2282962). The conditions noted are these: HepG2 Attagene cis-factorial SREBP reporter, mRNA; actives raise or lower the signal. In outline:
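HepG2 cells transiently transfected with multiplexed cis-promoter reporter units sensing endogenous transcription factors; reporter mRNA measured 24 h after dosing by RT-PCR, 6-FAM labeling, HpaI digestion and capillary electrophoresis. Bidirectional fit versus DMSO.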

The target in test [16] is Signal transducer and activator of transcription 3 (Homo sapiens) (UniProt P40763). Nature of the test: ATG_STAT3_CIS: Attagene CIS-FACTORIAL HepG2 Assay for human Signal Transducer and Activator of Transcription 3 (STAT3) (AID 2282963). The note with it: HepG2, Attagene cis-factorial STAT3 reporter transcription; actives raise or lower the signal. Put shortly:
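HepG2 cells transiently transfected with cis-element-driven multiple reporter transcription units; after 24 h chemical exposure, reporter mRNA measured by RT-PCR, 6-FAM primer-extension labelling, HpaI digestion and capillary electrophoresis. Bidirectional fitting versus DMSO baseline.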

A short description of test [17]: ATG_TA_CIS: Attagene CIS-FACTORIAL HepG2 Assay for human TA Basal Promoter (AID 2282964). The conditions noted are these: HepG2 Attagene CIS-factorial TA basal promoter reporter; actives raise or lower the signal. Put shortly:
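Transfected HepG2, 24 h compound exposure; RNA → RT-PCR → FAM primer extension → HpaI cut → CE fluorescence. Gain/loss-of-signal fitted against DMSO negative control. Background-control readout.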

A short description of test [18]: ATG_TCF_b_cat_CIS: Attagene CIS-FACTORIAL HepG2 Assay for human T-Cell-Factor with beta-catenin (TCF/b-cat) (AID 2282965). The conditions noted are these: HepG2 TCF/beta-catenin cis-reporter transcription, actives raise or lower the signal. In outline: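 In this cis-format system, transfected HepG2 cells report endogenous transcription factor activity. Readout after 24 h exposure is reporter transcript abundance from RT-PCR and capillary electrophoresis, analysed for gain or loss of signal versus DMSO.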

Test [19] can be described thus: ATG_ISRE_CIS: Attagene CIS-FACTORIAL HepG2 Assay for human Interferon Regulatory Factor 1 (IRF1) binding to an Interferon-Stimulated Response Element (ISRE) (AID 2282948). The note with it: HepG2 ISRE cis-reporter (Attagene), mRNA transcription readout; actives raise or lower the signal. In outline:
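Transiently transfected HepG2 cells carrying cis-element reporter units, dosed 24 hours. Reporter mRNA quantified by RT-PCR, fluorescent primer extension, HpaI digestion and capillary electrophoresis. Bidirectional fitting relative to DMSO.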

Test [20] deals with Hepatocyte nuclear factor 6 (Homo sapiens) (UniProt Q9UBC0). Nature of the test: ATG_HNF6_CIS: Attagene CIS-FACTORIAL HepG2 Assay for human Hepatocyte Nuclear Factor 6 (HNF6) (AID 2282952). The conditions noted are these: HepG2 Attagene cis-factorial HNF6 reporter transcription; actives raise or lower the signal. Put shortly:
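Cells are HepG2 carrying transiently transfected cis-promoter reporter units. Treatment lasts 24 h, after which reporter transcripts are reverse-transcribed, amplified, FAM-labelled and sized by capillary electrophoresis. DMSO serves as baseline.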

Transcription factor Sp1 (Homo sapiens), sequence (P08047 whole entry, looked up): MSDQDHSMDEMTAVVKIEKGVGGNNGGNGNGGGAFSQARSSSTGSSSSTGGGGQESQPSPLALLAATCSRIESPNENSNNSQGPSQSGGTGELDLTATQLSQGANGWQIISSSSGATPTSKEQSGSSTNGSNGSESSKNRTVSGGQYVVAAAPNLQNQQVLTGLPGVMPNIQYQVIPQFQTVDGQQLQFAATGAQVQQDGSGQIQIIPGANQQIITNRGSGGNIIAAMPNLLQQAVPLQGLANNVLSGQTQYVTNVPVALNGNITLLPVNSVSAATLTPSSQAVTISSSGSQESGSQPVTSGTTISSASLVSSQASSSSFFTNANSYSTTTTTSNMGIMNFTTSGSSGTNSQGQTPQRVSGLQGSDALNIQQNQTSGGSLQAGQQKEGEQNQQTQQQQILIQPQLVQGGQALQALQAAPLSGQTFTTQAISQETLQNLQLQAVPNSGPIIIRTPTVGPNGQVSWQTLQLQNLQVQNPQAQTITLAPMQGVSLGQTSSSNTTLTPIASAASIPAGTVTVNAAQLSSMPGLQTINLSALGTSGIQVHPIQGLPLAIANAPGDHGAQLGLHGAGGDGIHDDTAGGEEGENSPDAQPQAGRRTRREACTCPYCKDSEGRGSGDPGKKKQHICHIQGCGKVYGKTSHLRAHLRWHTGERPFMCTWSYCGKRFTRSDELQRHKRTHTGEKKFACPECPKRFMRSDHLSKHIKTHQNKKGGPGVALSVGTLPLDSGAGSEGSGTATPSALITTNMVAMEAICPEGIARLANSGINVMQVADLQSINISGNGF
Signal transducer and activator of transcription 3 (Homo sapiens), sequence (P40763 whole entry, looked up): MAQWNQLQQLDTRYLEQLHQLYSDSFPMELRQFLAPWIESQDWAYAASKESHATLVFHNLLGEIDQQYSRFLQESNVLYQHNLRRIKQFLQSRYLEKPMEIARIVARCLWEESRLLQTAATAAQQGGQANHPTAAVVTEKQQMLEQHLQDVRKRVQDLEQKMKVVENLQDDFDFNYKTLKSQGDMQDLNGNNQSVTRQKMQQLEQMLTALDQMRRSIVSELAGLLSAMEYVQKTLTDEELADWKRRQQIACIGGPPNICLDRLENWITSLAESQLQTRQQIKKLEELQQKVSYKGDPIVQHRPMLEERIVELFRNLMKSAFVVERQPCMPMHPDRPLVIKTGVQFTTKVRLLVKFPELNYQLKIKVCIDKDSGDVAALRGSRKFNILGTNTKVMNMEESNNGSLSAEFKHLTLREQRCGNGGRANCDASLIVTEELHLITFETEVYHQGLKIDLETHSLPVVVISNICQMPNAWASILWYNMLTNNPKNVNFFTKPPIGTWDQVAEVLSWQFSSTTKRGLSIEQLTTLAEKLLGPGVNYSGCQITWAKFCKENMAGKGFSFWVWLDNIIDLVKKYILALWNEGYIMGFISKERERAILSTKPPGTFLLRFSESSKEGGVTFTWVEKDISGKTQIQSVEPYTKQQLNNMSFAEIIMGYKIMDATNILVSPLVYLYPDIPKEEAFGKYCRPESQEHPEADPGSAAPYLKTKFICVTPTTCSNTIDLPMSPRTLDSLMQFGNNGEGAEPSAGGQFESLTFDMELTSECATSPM
Bile acid receptor (Homo sapiens), sequence (Q96RI1 whole entry, looked up): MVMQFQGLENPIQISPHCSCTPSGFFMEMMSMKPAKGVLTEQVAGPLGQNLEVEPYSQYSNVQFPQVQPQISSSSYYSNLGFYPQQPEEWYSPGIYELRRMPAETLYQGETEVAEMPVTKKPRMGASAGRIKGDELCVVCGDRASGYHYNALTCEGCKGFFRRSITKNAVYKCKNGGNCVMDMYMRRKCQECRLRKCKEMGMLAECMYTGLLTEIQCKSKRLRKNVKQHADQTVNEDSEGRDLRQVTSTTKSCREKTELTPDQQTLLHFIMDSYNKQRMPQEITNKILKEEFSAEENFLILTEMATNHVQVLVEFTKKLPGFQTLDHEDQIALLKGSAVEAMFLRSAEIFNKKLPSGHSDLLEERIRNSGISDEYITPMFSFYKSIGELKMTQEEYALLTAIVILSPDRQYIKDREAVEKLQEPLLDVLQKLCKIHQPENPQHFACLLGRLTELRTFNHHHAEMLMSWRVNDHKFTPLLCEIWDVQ
Hypoxia-inducible factor 1-alpha (Homo sapiens), sequence (Q16665 whole entry, looked up, the tested form may be a part): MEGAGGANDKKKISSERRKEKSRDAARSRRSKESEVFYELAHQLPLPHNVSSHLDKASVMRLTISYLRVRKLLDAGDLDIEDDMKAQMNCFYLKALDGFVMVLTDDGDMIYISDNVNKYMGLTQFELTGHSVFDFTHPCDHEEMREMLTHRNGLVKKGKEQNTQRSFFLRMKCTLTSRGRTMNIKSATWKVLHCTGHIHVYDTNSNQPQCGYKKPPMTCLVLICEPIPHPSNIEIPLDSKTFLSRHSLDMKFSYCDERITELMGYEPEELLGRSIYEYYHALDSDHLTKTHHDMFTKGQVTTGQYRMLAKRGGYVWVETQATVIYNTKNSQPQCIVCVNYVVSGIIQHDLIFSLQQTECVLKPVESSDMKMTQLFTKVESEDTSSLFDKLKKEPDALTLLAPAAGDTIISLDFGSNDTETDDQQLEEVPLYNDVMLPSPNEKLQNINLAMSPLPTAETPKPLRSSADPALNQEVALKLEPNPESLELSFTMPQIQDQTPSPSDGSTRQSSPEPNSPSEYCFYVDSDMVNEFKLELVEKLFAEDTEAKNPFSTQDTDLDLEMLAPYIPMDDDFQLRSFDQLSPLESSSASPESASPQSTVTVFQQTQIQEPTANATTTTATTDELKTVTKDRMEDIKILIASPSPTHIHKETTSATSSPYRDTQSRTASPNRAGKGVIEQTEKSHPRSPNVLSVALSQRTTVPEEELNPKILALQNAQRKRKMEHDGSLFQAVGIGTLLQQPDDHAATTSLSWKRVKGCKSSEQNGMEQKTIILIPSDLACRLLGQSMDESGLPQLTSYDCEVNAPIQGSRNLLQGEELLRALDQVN
Paired box protein Pax-6 (Homo sapiens), sequence (P26367 whole entry, looked up): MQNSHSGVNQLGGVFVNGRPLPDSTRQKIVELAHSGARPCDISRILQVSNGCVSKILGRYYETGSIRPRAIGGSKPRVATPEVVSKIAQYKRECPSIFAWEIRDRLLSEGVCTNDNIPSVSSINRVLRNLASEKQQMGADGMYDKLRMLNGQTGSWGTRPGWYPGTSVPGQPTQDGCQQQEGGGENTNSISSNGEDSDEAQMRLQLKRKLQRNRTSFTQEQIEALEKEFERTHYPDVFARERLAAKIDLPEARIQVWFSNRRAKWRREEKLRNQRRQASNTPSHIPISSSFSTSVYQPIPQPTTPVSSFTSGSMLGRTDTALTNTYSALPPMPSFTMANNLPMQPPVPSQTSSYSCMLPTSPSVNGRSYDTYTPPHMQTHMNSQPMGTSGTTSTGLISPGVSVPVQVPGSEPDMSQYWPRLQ
Heat shock factor protein 1 (Homo sapiens), sequence (Q00613 whole entry, looked up, the tested form may be a part): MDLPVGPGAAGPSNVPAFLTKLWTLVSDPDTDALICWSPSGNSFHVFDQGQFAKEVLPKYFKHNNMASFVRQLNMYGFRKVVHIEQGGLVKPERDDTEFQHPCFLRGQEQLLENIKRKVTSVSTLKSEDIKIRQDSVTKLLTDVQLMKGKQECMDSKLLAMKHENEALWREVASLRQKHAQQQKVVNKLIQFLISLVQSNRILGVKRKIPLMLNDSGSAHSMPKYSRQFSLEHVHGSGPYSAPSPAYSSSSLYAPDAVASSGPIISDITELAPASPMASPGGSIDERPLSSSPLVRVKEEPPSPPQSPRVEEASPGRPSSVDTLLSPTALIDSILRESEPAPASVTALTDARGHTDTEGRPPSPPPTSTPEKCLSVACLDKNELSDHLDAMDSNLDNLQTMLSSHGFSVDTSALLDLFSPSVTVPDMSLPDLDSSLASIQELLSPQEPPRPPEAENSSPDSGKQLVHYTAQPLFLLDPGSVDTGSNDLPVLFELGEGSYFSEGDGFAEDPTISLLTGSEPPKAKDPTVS
Hepatocyte nuclear factor 6 (Homo sapiens), sequence (Q9UBC0 whole entry, looked up): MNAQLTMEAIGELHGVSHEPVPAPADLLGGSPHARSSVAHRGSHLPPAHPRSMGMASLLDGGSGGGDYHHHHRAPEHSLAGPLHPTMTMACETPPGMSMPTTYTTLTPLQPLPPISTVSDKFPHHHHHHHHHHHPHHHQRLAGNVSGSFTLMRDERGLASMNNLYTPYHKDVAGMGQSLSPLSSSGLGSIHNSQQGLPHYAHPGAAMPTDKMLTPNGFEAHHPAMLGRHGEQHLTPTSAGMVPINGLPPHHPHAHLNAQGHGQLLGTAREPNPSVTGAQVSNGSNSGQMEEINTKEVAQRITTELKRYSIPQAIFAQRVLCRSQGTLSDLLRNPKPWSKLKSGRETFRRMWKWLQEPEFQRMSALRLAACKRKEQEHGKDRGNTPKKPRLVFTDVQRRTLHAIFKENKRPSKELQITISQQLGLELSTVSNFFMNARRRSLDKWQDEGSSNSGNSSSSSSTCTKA

With `CC1(C)C(=O)N(Cl)C(=O)N1Br`, the call in test [1], in test [2], in test [3], in [4], in test [5] and in [6] was inactive. Moreover, the compound was classed as inactive in test [7], in test [8], in test [9], in test [11], in test [12] and in test [13]. For the same compound, the call in test [14], in test [15], in [16], in test [17] and in test [18] was inactive. In addition, the half-maximal activity concentration (AC50) in test [10] is 62.7 µM (active).

For `O=[N+]([O-])c1ccc(O)cc1C(F)(F)F`, the result in [1], in test [2], in test [4], in [5], in [20] and in test [6] was inactive. The result in [8], in test [9], in [11], in [13], in test [16] and in [17] was inactive. Besides, the compound was classed as inactive in [18]. Further, the half-maximal activity concentration (AC50) in [19] is 48 µM (active); in test [7] it was 61.1 µM (active); in test [10] it was 84.1 µM (active); in test [12], 49 µM (active); in test [14] it was 100 µM (active); in test [15] it was 100 µM (active).

`CCCC(O)C(O)CO` (stereo not drawn): the compound was called inactive in test [1], in [2], in test [3], in [4], in test [5] and in [6]. In addition, the compound was classed as inactive in test [7], in test [9], in test [10], in [12], in test [14] and in test [15]. In addition, the result in test [16], in test [17] and in test [18] was inactive.

For `CC(C)c1ccccc1O`, the result in [1], in test [2], in [4], in [5], in test [6] and in test [7] was inactive. In addition, the compound was classed as inactive in test [9], in [12], in test [13], in test [14], in [15] and in test [16]. Moreover, the result in [17] and in test [18] was inactive. Besides, in [10], the AC50 is 81.1 µM (active).

For `Cc1c(Cl)cccc1[N+](=O)[O-]`, the outcome in [1], in test [2], in [19], in test [4], in test [5] and in test [20] was inactive. The compound was called inactive in test [7], in test [9], in test [10], in test [11], in test [12] and in test [13]. In addition, the result in [14], in [15], in test [16] and in test [17] was inactive.
